PfHsp90 yeast 2: reduces growth (ATP signal) of yeast expressing P. falciparum Hsp90. S. cerevisiae expressing PfHsp90, BacTiter-Glo ATP, 48 h; yeast lacking PDR1 and PDR3 efflux regulators. inhibition, % at 9.4 µM. actives 0.32% (n = 310,000). AID 504621;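 active = every replicate shows inhibition above about 80%, whatever the replicate mean, limit read from the data; inconclusive = mean inhibition reaches the set limit but some replicate falls short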
Rce1 inhib: inhibitors of yeast Ras-converting enzyme | Q03530 | yeast membranes, quenched prenylated peptide cleavage fluorescence | calls only | actives 0.27% (n = 290,000);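 active = fall in fluorescence gain of 50% or more versus controls, with final raw signal at or below 3038400; inconclusive = same 50% fall but final raw signal above 3038400; inactive = fall in fluorescence gain under 50%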
Target sequence (Q03530 whole entry, looked up): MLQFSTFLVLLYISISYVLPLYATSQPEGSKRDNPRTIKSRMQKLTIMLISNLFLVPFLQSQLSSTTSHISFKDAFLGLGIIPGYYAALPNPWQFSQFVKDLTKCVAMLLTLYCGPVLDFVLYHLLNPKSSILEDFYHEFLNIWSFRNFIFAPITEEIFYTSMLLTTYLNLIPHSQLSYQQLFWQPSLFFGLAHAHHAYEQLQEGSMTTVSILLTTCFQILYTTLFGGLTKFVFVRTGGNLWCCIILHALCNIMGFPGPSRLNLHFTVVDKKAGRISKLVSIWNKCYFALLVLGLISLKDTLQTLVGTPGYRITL
tim23-1 inh: tim23-1 yeast growth inhibition | S. cerevisiae tim23-1 growth, BacTiter-Glo luminescence, 24 h | inhibition, % at 20 µM | actives 1.3% (n = 330,000);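 active = growth inhibition of the mutant yeast at or above 50%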;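 note: temperature-sensitive mutant grown at 25 °C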
TIM10 inh: growth inhibitors of TIM10 yeast strain; S. cerevisiae TIM10 strain growth, BacTiter-Glo luminescence, 24 h; inhibition, % at 10 µM; actives 1.4% (n = 330,000); AID 463195;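 active = inhibition of 40% or more at the single tested concentration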;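 note: wild-type TIM10 isogenic control strain grown at permissive 25 °C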
tim10-1 inh: inhibits growth of tim10-1 mutant yeast; S. cerevisiae tim10-1 ts strain growth, BacTiter-Glo, 24 h; actives 2.2% (n = 330,000); inhibition, % at 20 µM; AID 463190;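 active = inhibition of at least 40%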;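 note: mutant grown at 25 °C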
tim10-1 conf: confirmation of tim10-1 mutant yeast growth inhibitors; shares compounds with tim10-1 inh; S. cerevisiae tim10-1 ts strain growth, BacTiter-Glo, 24 h; inhibition, % at 20 µM; actives 56% (n = 7,400); AID 463213;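 active = inhibition of yeast growth at or above a set limit in either of two repeat tests at 20 µM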;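 note: tim10-1 mutant grown at permissive 25 °C to find synthetic lethal compounds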
tim10 confirm: TIM10 yeast growth inhibition, confirmed | shares compounds with TIM10 inh | S. cerevisiae tim10 strain growth, BacTiter-Glo luminescence, 24 h | inhibition, % at 10 µM | actives 63% (n = 4,600) | AID 463215;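 active = inhibition of yeast growth at or above a set limit in either of two replicates at 10 µM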; note: this counterscreen used the strain with wild-type TIM10
A number is an active result; 0 = inactive; ? = inconclusive; - = not tested or not shown; + = active, no number. An excerpt weighted towards active compounds, which were near 3.7% of everything screened.

SMILES | PfHsp90 yeast 2 | Rce1 inhib | tim23-1 inh | TIM10 inh | tim10-1 inh | tim10-1 conf | tim10 confirm
CCn1ncc2c(OCc3ccc(C#N)cc3)cc(C)nc21 | - | 0 | 0 | 0 | 0 | - | -
Cc1cccc(NC(=O)c2cccc([N+](=O)[O-])c2O)c1C | 0 | - | - | - | - | - | -
C=C1CCC[C@]2(C)C[C@H]3OC(=O)C(CNC(C)(CO)CO)[C@H]3CC12 (some centres not stated) | 0 | 0 | 0 | 43.4 | 50.8 | 51.9 | 50.2
Clc1ccc(CN2CCc3c([nH]c4ccccc34)C2)cc1Cl | 0 | + | 0 | 41 | 75 | 75 | 58
N/C(Cc1ccc(Cl)cc1Cl)=N\OC(=O)c1cccs1 | 82.9 | 0 | 0 | 85.7 | 73.1 | 37.3 | 85.9
COC(=O)/C(=C\c1ccc([N+](=O)[O-])o1)NC(=O)c1ccccc1 | 0 | 0 | 0 | 43.6 | 45.0 | 40.1 | 31.8
CCOc1cc(/C=C/C(=O)c2ccc(C)cc2)ccc1OCC(=O)N(C)C | 0 | 0 | 0 | 45.2 | 49.5 | 35.4 | 0
COc1ccccc1N1CCN(C(=O)c2ccc3[nH]c4c(c3c2)CC(C)CC4)CC1 (configuration not stated) | 0 | 0 | 0 | 48.9 | 53.1 | 37.7 | 36.5
O=C(Nc1cccnc1)C1CCCN(c2ncnc3c2nc2n3CCCCC2)C1 (configuration not stated) | 0 | 0 | 0 | 0 | 0 | - | -
Clc1ccc(CN2CCN(c3ncnc4scc(-c5cccs5)c34)CC2)cc1 | 0 | 0 | 0 | 44 | 44 | 38 | 32
CCC(=O)Nc1nc(C)c(-c2csc(Nc3ccccn3)n2)s1 | 0 | 0 | 0 | 42 | 40 | 0 | 47
CC1CN(C(=O)c2c(Br)cnn2C)CC(C)O1 (configuration not stated) | 0 | 0 | 0 | 0 | 0 | - | -
O=c1c2c3c(sc2ncn1/N=C/c1ccc([N+](=O)[O-])o1)CCCC3 | 105 | 0 | 0 | 69 | 0 | - | 96
CC(C)Oc1cccc(C(=O)N/N=C/c2coc3ccccc3c2=O)c1 | 0 | 0 | 0 | 0 | 0 | - | -
O=C(Nc1cccnc1)c1cc(S(=O)(=O)N2CCOCC2)ccc1Br | 0 | 0 | 0 | 0 | 0 | - | -
C=CCn1c(SCC(=O)NC2CC2)nc2sc(CC)cc2c1=O | 0 | 0 | 0 | 0 | 0 | - | -
Cc1ccc(NC(=O)Cn2sc3nc(C)cc(C)c3c2=O)c(Cl)c1 | 0 | 0 | 0 | 81 | 86 | 92 | 96
CN(C(=O)COC(=O)c1ccc2c(c1)OCCO2)c1ccccc1 | 0 | 0 | 0 | 50 | 44 | 48 | 43
Cc1cccc[n+]1CCCCCCCCCC[n+]1ccccc1C | 0 | 0 | 0 | 45.6 | 51.5 | 70.3 | 47.2
OC1(c2nc3ccccc3[nH]2)CCCCC1 | 0 | 0 | 0 | 0 | 0 | - | -
Cc1ccc(OC(C)C(=O)N(C)Cc2ccccc2)c([N+](=O)[O-])n1 (configuration not stated) | 0 | 0 | 0 | 0 | 0 | - | -
COc1cccc(-c2ccc(SCC(=O)c3ccccc3)nn2)c1 | 0 | 0 | 0 | 42 | 0 | - | 42
Cc1ccsc1C(=O)N/N=C/C=C/c1ccccc1[N+](=O)[O-] | 0 | 0 | 0 | 62 | 48 | 48 | 0
Cc1ccc(C(C#N)N2CCOCC2)cc1 (configuration not stated) | 0 | 0 | - | - | - | - | -
O=C(NCCc1c[nH]c2ccccc12)c1ccccc1 | 0 | 0 | 0 | 0 | 0 | - | -
SMILES | PfHsp90 yeast 2 | Rce1 inhib | tim23-1 inh | TIM10 inh | tim10-1 inh | tim10-1 conf | tim10 confirm
COc1ccc(NS(=O)(=O)c2cc(NC(=O)C3=NN(c4ccccc4)C(=O)CC3)ccc2OC)cc1 | 0 | - | 0 | 0 | 0 | - | -
O=C(Nc1cc(F)ccc1F)N1CCN(c2ccnc3cc(Cl)ccc23)CC1 | 0 | 0 | 0 | 0 | 0 | - | -
N/C(=N\OC(=O)CC1CCCCC1)c1cccc([N+](=O)[O-])c1 | 0 | 0 | 0 | 46.0 | 56.0 | 65.4 | 36.4
O=C(c1ccncc1)N1CCN(c2ccc(F)cc2)CC1 | 0 | 0 | 0 | 0 | 0 | - | -
N/C(Cc1ccc(Cl)cc1Cl)=N\OC(=O)Cc1cccs1 | 0 | 0 | 0 | 49.0 | 47.5 | 38.5 | 0
CC(=O)Nc1cccc(-c2nnc(-c3ccccc3)o2)c1 | - | 0 | 0 | 0 | 0 | - | -
CC1CC1C(=O)Nc1ccc(-c2ccccc2)cc1 (configuration not stated) | 0 | 0 | 0 | 43 | 0 | - | 36
COc1cc(/C=C(\C#N)C(=O)Nc2cccc(C(=O)O)c2)ccc1OCc1ccc(Cl)cc1 | 0 | 0 | 0 | 0 | 0 | - | -
